These results are taken from PubChem BioAssay.

Inconclusive results are not listed. The source made the active and inactive calls.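 The calls were made as follows, unless noted: active = efflux inhibition above 0.42, the validation set average plus 4 SD; inconclusive = no clear call, values can overlap the other calls; inactive = the rest.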

The nature of experiment [1]: rapamycin-like changes in RPL19A-GFP expression – cell-based, S. cerevisiae, multiplex flow cytometry, primary screen (AID 1862; in the data active = percent of DMSO control GFP below about 86%;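 also: lower values mimic rapamycin by blocking the RPL19A rise seen in DMSO cells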). Particulars: S. cerevisiae RPL19A-GFP strain, flow cytometry fluorescence, 3 h; at 10 µM; stronger effect = lower value.
The nature of experiment [2]: TOR pathway GLN3 branch reporter MEP2-GFP changes – S. cerevisiae, multiplex flow cytometry, primary screen (AID 1867;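 active = GFP response, as percent of the DMSO control, above the screen-wide mean plus 3 SD, about 139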;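 also: median GFP channel fluorescence of barcode-gated MEP2-GFP cells measured by flow cytometry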). The following applies: S. cerevisiae MEP2-GFP strain, 3 h, at 10 µM, stronger effect = higher value, 100% means same as DMSO wells. Background: A flow cytometer gives signals particle by particle.
A short description of experiment [3]: TOR pathway RTG branch CIT2 reporter changes – S. cerevisiae, GFP fusion, multiplex flow cytometry, primary screen (AID 1870;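 active = percent response above a set limit, the screen-wide mean plus 3 SD, cut at about 130% in these data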;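 also: barcoded CIT2-GFP strain pooled with four other GFP strains with rapamycin as positive control; median GFP fluorescence per well over plate mean of DMSO wells so 100% = DMSO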). The following applies: S. cerevisiae CIT2-GFP expression, 3 h, at 10 µM, stronger effect = higher value.
Experiment [4] can be described thus: TOR pathway LAP4-GFP level changes – S. cerevisiae, multiplex flow cytometry, primary screen (AID 1873;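 active = GFP signal, as percent of the solvent control, above the screen mean plus 3 SD, about 149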). The following applies: S. cerevisiae LAP4-GFP expression, 3 h, at 10 µM, stronger effect = higher value.
A short description of experiment [5]: yeast AGP1-GFP level changes, GLN3 branch – cell-based, multiplex flow cytometry, S. cerevisiae, primary screen (AID 1887;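 active = GFP signal above the screen-wide mean plus 3 SD, that is over about 124.5% of the solvent control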;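 also: AGP1-GFP fusion strain of S. cerevisiae within a five-strain barcoded multiplex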). The following applies: 3 h, at 10 µM, stronger effect = higher value.
Experiment [6] in a line: reduced mouse 2C T cell binding to pMHC/ICAM-1 vesicles – MLPCN validation set, flow cytometry, LFA-1/ICAM-1 modulator project, pilot screen (AID 2523;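 active = response below a set limit, under 55% cells CD8-positive and vesicle-bound, and CD8 cells' 90th-percentile brightness under 279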;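 as to vesicle binding response: mean PE anti-B7-1 fluorescence of CD8+ cells relative to row control; 100% = QL9-loaded vesicles with DMSO vehicle in the same plate row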). The following applies: 2C mouse CD8+ T cells, at 7 µM, stronger effect = lower value; double positive events: measured here: CD8+/vesicle+ event percentage.
Experiment [7] has as its target Integrin beta-1 (Homo sapiens) + Integrin alpha-4 (Homo sapiens) (UniProt P13612+P05556). As to the kind of experiment: alpha4beta1 integrin LIBS antibody binding reduction – U937 cells, HUTS-21 mAb, flow cytometry, validation set, VLA-4 allosteric modulator project, pilot screen (AID 2674;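 active = inhibition above 50%, about 3 SD of the validation set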;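 also: antibody binding induced by the VLA-4 ligand LDV present at three times its Kd; 0% = LDV ligand with antibody and no compound and 100% = antibody without LDV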). Particulars: HUTS-21 LIBS mAb binding, at 6.7 µM, stronger effect = higher value, binding induced by LDV ligand.

Experiment [8] can be described thus: calorie-restriction mimetic ROS inhibitors, yeast – validation compound set, pilot screen (AID 2706;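 active = superoxide response below 65% of plate, a cut near 3 SD across the whole screen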;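 also: yeast exposed to compound for one week at 30 degrees C before staining; 100% = mean of all compound wells on the same plate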). Particulars: S. cerevisiae aging, superoxide DHE fluorescence; at 10 µM; stronger effect = lower value.
The target of experiment [9] is Beta-adrenergic receptor kinase 1 (Homo sapiens) (UniProt P25098). Kind of experiment: GRK2 binders displacing RNA aptamer, biochemical, validation, human GRK2, bead flow cytometry (AID 488806;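 active = aptamer binding inhibition above 30%, about 3 SD of noise from non-fluorescent compounds; inactive = inhibition at or below 30%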). Particulars: bead-bound GRK2, FAM-aptamer displacement, at 10 µM, stronger effect = higher value.
Experiment [10] addresses Beta-2 adrenergic receptor (Homo sapiens) (UniProt P07550). Kind of experiment: agonist-induced loss of surface beta2AR – cell-based, FAP fluorogen, flow cytometry, validation set, pilot screen (AID 504459;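 active = percent response above 42, roughly 3 SD of non-fluorescent test compounds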;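 also: agonist-driven loss of surface beta2AR via internalization measured by FAP dye flow cytometry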). Particulars: Am2.2-beta2AR cells, at 10 µM, stronger effect = higher value.
Experiment [11] addresses AP-2 complex subunit beta (Homo sapiens) (UniProt P63010). As to the kind of experiment: beta-arrestin/AP2 interaction blockers – biochemical, validation set, GST-AP2 beads, flow cytometry, pilot screen (AID 504541;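 active = inhibition above 54%, about 3 SD of non-fluorescent compounds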;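 also: AP2 carries R879A mutation and is captured from E. coli lysate; bead-bound FITC arrestin peptide fluorescence measuring arrestin peptide binding to AP2; 0% = DMSO wells and 100% = excess unlabeled arrestin peptide control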). The following applies: FITC arrestin peptide, at 10 µM, stronger effect = higher value, AP2 beta2 appendage fragment, R879A mutant.
A short description of experiment [12]: cytosolic pH regulators acting via V-ATPase – S. cerevisiae, pHLuorin, HTS validation (AID 504600; in the data active = response above about 15%;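 also: plate controls were DMSO for no effect and reference compound for full effect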). Particulars: V-ATPase proton transport, at 10 µM, stronger effect = higher value.
Experiment [13] deals with anti-desmoglein-3 scFv antibody binding to human DSG3. Kind of experiment: blockers of pathogenic pemphigus antibody–desmoglein-3 binding – biochemical, validation compound set, bead-based, flow cytometry, pilot screen (AID 588368;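 active = binding below the plate cutoff, the plate median minus 3 SD, with a reading above zero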;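 also: signal is the median channel fluorescence of bead-bound GFP antibody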). The following applies: Protein G beads, DSG3-Fc, scFv-GFP binding, at 10 µM, stronger effect = lower value.
The nature of experiment [14]: Nile Red efflux blockade in pump-expressing yeast – validation compound set, multiplex, phenotypic, pilot screen (AID 588506).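 Also: Nile Red retained in cells so higher fluorescence means more efflux inhibition; 0 = negative control wells and 1 = enniatin B 25 µM full block.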 Particulars: S. cerevisiae pump-expressing triplex, Nile Red efflux flow cytometry; at 10 µM; stronger effect = higher value; the pumps come from Candida albicans.
Experiment [15] has as its target ATP-binding cassette sub-family B member 6 (Homo sapiens) (UniProt Q9NP58). Kind of experiment: blockers of ABCB6-driven porphyrin uptake – K562-ABCB6 cells, flow cytometry, validation set, pilot screen (AID 588550;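 active = inhibition above the screen-wide mean plus 3 SD, about 51%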;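 also: 0% = DMSO wells and 100% = benzethonium chloride 70 µM positive control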). Particulars: K562-ABCB6 porphyrin accumulation, 1 h, at 10 µM, stronger effect = higher value.
Experiment [16] in a line: AML differentiation inducers, ER-HoxA9 marrow cells – cell-based, GFP/MAC1 double positive, flow cytometry, validation set, primary screen (AID 588685;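 active = differentiation response of at least 50%, scaled between solvent and reference control, from cells with both markers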;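 also: compound exposure lasts four days before antibody staining and flow analysis; 0% = DMSO wells and 100% = 5 µM fulvestrant positive control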). Particulars: stronger effect = higher value, normalized: vehicle 0, fulvestrant 100.

Chain of AP-2 complex subunit beta (Homo sapiens) (P63010 whole entry, looked up, the tested form may be a part, one chain of several): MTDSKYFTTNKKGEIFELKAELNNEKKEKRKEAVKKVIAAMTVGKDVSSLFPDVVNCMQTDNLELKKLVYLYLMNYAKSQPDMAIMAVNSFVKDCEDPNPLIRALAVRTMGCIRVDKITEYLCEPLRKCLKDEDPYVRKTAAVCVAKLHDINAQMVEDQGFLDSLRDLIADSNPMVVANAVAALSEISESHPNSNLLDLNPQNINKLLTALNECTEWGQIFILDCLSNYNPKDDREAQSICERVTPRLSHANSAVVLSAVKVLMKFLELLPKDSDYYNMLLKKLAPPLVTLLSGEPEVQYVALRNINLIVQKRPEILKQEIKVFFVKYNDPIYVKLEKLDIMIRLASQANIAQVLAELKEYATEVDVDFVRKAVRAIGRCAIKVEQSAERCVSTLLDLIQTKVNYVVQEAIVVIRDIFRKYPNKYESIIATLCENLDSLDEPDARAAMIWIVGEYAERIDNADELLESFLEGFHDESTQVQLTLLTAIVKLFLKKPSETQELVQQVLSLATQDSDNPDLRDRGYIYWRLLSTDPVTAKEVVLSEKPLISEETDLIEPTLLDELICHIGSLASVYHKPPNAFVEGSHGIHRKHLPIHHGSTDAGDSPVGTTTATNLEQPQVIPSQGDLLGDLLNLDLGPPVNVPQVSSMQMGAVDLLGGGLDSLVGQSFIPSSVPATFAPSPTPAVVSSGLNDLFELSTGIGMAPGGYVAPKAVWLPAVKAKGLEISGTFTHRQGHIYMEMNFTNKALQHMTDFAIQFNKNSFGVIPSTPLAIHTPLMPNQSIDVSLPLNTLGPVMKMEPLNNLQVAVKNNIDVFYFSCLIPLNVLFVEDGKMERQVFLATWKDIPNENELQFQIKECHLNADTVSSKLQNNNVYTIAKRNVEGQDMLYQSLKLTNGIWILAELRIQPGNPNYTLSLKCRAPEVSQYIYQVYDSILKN
Chain of Beta-adrenergic receptor kinase 1 (Homo sapiens) (P25098 whole entry, looked up): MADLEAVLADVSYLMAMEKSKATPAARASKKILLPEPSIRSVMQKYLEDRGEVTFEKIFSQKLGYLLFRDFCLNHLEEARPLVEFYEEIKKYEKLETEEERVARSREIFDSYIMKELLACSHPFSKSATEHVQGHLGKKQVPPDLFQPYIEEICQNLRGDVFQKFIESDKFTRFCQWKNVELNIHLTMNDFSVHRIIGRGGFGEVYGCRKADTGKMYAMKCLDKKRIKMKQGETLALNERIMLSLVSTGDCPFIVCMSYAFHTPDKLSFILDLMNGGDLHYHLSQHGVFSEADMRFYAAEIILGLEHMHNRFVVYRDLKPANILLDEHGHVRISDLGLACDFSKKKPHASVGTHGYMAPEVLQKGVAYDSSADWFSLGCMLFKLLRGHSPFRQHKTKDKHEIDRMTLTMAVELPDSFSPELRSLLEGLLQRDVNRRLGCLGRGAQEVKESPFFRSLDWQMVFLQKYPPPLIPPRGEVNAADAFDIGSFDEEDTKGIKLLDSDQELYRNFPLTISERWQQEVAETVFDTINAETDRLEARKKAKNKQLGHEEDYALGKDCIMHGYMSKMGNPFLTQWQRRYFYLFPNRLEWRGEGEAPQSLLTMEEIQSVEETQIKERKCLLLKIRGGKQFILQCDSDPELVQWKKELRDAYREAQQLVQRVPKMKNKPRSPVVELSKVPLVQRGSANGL
Chain of Beta-2 adrenergic receptor (Homo sapiens) (P07550 whole entry, looked up): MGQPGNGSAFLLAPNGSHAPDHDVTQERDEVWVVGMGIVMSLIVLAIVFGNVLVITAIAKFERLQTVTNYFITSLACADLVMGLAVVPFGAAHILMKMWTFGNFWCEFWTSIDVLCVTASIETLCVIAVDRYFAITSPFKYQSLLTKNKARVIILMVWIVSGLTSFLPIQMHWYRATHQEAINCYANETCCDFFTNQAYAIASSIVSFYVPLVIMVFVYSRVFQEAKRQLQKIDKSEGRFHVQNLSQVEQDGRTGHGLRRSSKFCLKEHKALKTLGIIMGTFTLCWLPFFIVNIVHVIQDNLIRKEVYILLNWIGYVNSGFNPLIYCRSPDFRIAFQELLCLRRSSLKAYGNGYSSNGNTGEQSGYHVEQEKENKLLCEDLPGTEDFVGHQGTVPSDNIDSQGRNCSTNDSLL
Chain of Integrin beta-1 (Homo sapiens) + Integrin alpha-4 (Homo sapiens) (P05556 whole entry, looked up): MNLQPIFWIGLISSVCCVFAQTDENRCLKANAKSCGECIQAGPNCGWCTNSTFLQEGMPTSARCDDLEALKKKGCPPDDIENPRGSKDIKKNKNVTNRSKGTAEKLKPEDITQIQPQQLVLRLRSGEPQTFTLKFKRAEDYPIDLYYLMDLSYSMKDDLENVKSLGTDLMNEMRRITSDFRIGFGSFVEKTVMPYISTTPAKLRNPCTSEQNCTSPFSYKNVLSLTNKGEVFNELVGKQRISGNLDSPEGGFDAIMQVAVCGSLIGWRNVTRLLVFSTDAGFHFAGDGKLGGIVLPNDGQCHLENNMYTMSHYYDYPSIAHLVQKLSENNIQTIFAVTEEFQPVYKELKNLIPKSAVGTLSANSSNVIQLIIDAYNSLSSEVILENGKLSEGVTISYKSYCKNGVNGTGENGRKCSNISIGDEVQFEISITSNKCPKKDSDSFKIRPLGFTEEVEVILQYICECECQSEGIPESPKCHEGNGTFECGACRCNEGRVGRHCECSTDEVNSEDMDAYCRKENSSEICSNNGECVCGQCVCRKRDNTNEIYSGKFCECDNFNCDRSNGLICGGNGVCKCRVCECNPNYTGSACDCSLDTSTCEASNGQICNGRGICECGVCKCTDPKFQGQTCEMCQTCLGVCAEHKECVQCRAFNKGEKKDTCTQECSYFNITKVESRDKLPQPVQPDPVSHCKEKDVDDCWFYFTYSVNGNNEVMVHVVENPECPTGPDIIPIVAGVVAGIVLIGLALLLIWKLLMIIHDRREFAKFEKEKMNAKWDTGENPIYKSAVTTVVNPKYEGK
Chain of Integrin beta-1 (Homo sapiens) + Integrin alpha-4 (Homo sapiens) (P13612 whole entry, looked up): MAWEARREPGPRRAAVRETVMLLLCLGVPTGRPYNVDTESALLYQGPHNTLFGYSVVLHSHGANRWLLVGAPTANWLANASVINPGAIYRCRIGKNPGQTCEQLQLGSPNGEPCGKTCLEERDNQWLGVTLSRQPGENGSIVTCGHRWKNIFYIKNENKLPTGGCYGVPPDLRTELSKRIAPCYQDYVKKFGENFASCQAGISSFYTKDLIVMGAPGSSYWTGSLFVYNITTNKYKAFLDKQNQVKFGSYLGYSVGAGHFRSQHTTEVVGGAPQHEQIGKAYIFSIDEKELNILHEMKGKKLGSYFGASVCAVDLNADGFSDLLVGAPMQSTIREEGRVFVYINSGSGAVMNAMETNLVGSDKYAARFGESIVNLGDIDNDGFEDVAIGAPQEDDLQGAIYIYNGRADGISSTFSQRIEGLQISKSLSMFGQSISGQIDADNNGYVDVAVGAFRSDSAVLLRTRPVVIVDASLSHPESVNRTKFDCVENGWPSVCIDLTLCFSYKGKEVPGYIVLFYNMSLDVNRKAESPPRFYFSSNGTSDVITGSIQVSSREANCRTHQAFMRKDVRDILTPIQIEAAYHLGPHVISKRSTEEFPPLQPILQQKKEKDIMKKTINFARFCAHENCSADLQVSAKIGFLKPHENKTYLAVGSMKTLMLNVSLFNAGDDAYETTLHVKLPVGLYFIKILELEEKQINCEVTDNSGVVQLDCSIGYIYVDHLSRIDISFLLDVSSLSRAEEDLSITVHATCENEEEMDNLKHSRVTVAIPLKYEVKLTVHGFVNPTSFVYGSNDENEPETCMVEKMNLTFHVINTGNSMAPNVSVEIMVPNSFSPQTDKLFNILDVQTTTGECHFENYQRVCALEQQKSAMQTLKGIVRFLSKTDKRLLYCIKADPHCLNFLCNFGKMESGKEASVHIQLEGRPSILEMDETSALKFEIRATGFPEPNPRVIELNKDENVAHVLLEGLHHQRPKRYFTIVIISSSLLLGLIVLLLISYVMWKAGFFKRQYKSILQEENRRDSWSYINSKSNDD
Chain of ATP-binding cassette sub-family B member 6 (Homo sapiens) (Q9NP58 whole entry, looked up): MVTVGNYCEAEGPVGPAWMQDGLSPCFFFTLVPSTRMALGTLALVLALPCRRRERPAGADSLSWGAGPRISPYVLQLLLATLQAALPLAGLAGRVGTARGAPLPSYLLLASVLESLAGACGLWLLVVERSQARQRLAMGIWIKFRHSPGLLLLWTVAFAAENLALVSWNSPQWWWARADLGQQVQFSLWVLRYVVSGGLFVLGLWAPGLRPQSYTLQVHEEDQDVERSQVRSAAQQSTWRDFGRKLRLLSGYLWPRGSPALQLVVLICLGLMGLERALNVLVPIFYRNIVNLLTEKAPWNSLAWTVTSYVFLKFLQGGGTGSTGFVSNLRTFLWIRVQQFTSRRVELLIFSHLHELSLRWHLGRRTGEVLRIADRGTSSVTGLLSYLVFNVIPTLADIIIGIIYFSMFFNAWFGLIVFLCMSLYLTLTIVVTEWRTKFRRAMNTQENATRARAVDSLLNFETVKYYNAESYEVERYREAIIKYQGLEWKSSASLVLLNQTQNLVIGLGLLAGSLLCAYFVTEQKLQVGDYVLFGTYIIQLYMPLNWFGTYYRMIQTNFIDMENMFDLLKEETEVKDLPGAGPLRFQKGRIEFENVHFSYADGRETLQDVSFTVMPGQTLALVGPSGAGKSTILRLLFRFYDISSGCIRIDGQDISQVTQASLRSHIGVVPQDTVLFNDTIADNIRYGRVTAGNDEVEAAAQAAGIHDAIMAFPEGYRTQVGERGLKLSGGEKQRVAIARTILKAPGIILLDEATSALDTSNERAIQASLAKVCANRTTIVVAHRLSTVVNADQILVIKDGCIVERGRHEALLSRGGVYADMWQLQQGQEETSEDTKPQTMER

As for `O=C(O)/C=C/c1cnc[nH]1`, the percent of DMSO control GFP in [1] was 104% (inactive). Besides, the GFP response vs DMSO is 108% (inactive) in experiment [2] and 101% (inactive) in [4]. In addition, in experiment [3], the percent response of DMSO control was 106% (inactive). Also, in experiment [5], the GFP response, % of DMSO is 112% (inactive). The double positive events in [6] worked out at 59.9%. The vesicle binding response in experiment [6] is 93.5% (inactive). The figures for the inhibition in [7], in experiment [11] and in [15] were 2.93% (inactive), -0.6% (inactive) and 10% (inactive), respectively. Also, the superoxide response (% of plate) in experiment [8] is 98.6% (inactive). Also, the aptamer binding inhibition in experiment [9] is -2% (inactive). Further, the response was -4.55% (inactive) in experiment [10] and -0.43% (inactive) in experiment [12]. Besides, the binding (% of control) in experiment [13] is 103% (inactive). Moreover, the efflux inhibition (fraction of control) in experiment [14] is 0.755 (active). In addition, in [16], the differentiation response is -13.3% (inactive).

Turning to `CCOC(=O)c1c(O)c2c([nH]c1=O)CCCC2`, the percent of DMSO control GFP in experiment [1] was 100% (inactive). Besides, the GFP response vs DMSO in experiment [2] was 91.9% (inactive); in [4], 102% (inactive). For the same molecule, the percent response of DMSO control in experiment [3] was 101% (inactive). The GFP response, % of DMSO in [5] is 96% (inactive). Further, the double positive events in [6] amounted to 69.7%. Further, the vesicle binding response in experiment [6] was 109% (inactive). Moreover, the values for the inhibition in [7], in experiment [11] and in experiment [15] were -34.6% (inactive), 17.2% (inactive) and 9% (inactive), respectively. For the same molecule, in experiment [8], the superoxide response (% of plate) is 101% (inactive). The aptamer binding inhibition in [9] is 3% (inactive). The values for the response in [10] and in experiment [12] were -11% (inactive) and -2.71% (inactive), respectively. Moreover, the binding (% of control) in experiment [13] was 99.3% (inactive). In addition, the efflux inhibition (fraction of control) in [14] was 0.01 (inactive). In addition, in [16], the differentiation response is 5.6% (inactive).

Regarding `NC(N)=NC(=O)Cc1c(Cl)cccc1Cl`, the percent of DMSO control GFP in [1] is 103% (inactive). Also, the GFP response vs DMSO in experiment [2] was 110% (inactive); in [4] it was 99.9% (inactive). Also, the percent response of DMSO control in experiment [3] was 97.8% (inactive). Besides, the GFP response, % of DMSO in [5] was 101% (inactive). Further, the double positive events in [6] came out at 64.6%. Also, the vesicle binding response in [6] is 197% (inactive). For the same molecule, the inhibition was -4.6% (inactive) in experiment [7], 18% (inactive) in experiment [11] and 18% (inactive) in experiment [15]. In addition, in experiment [8], the superoxide response (% of plate) is 109% (inactive). In addition, the aptamer binding inhibition in experiment [9] was -1% (inactive). The response in [10] was -1.1% (inactive); in experiment [12] it was -2.92% (inactive). Besides, in experiment [13], the binding (% of control) was 98.2% (inactive). Further, in [14], the efflux inhibition (fraction of control) was -0.01 (inactive). Besides, the differentiation response in [16] is -2.69% (inactive).

With `CC(=O)c1cccc2c(O)c(C3=Nc4ccccc4C3=O)[nH]c12`, the percent of DMSO control GFP in experiment [1] was 88% (inactive). In addition, the results for the GFP response vs DMSO in experiment [2] and in experiment [4] were 118% (inactive) and 85.3% (inactive), respectively. Besides, the percent response of DMSO control in experiment [3] is 114% (inactive). The GFP response, % of DMSO in [5] is 90.8% (inactive). In addition, in experiment [6], the double positive events came out at 69.7%. Moreover, the vesicle binding response in experiment [6] was 202% (inactive). The inhibition was -29.4% (inactive) in [7], -5.62% (inactive) in experiment [11] and 9% (inactive) in experiment [15]. Besides, the superoxide response (% of plate) in [8] is 129% (inactive). For the same molecule, in experiment [9], the aptamer binding inhibition was 4% (inactive). For the same molecule, the response is -1.02% (inactive) in experiment [10] and 0.43% (inactive) in experiment [12]. The binding (% of control) in [13] is 103% (inactive). Also, the efflux inhibition (fraction of control) in experiment [14] is 0.23 (inactive). Further, the differentiation response in [16] was 4.91% (inactive).

A word on the inhibition: it is the drop in the measured response relative to a control, in per cent.
